# PAX8 inh HTS – inhibitors of PAX8 transcriptional activity in RMG-I cells; RMG-I TPO-luciferase reporter, SteadyGlo, 24 h; inhibition, % at 12.6 µM; 1.2% of 360,000 active; AID 652154;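 active means mean replicate inhibition at least 60% with every replicate also reaching 60%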;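 further: luciferase light reporting Pax8 driven TPO promoter activity; plate controls were median of neutral control wells for no effect and mitoxantrone controls for full effect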
# GSIS activator – GLuc luminescence reporter in INS-1E cells, primary screen for activators of glucose-dependent secretion of insulin. 0.61% of 370,000 active. INS-1E GLuc reporter insulin secretion, 2-3 h. activation, % at 16.6 µM. AID 743287;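 active means lowest replicate activation of at least 40%, so every replicate reaches that level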;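 further: 0% = median of neutral control wells and 100% = median of IBMX positive control wells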
# miR122 inh – inhibitors of miR-122 in Huh7 cells; AID 602342; Huh7 miR-122 Renilla luciferase sensor, 48 h; neutral wells = 0, positive control = 100; activation (reporter increase), % at 12.5 µM; 0.3% of 340,000 active;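 active means mean replicate activation score at least 90 and every replicate individually at or above 90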;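 further: higher luciferase means less miR-122 activity so hits act as miR-122 inhibitors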
# Env fusion inh – HIV envelope-mediated fusion inhibition | HeLa-JRFL Env/CEM21 cell fusion, luciferase | 1.1% of 360,000 active | inhibition, % at 12.3 µM;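 active means mean replicate inhibition score of at least 50 and every replicate individually at or above 50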;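 further: 0% = plate neutral controls and 100% = maraviroc near 300 nM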
# EWS-Fli block – blocks EWS/Fli oncoprotein-driven transcription. 0.67% of 350,000 active. inhibition, % at 12.6 µM. A673 NR0B1-luciferase reporter, viability-normalised;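 active means mean inhibition of at least 50% after viability correction, with every replicate also passing that limit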;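 further: firefly luciferase signal divided by Alamar Blue viability fluorescence both relative to DMSO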
# C2C12 statin – protects C2C12 myotubes from simvastatin toxicity; ATP luminescence, 48 h; scaled: DMSO 0, geranylgeraniol control 100; rescue of ATP level, % at 7.49 µM; 0.78% of 330,000 active;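 active means mean ATP rescue above about 67%, or every replicate alone reaching that limit, limit read from the data, passing the limit was not always enough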;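 further: myotubes were challenged with 10 µM simvastatin during compound exposure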
# DNA binder FP – binds DNA displacing acridine orange | shares compounds with EWS-Fli block | salmon sperm DNA acridine orange fluorescence polarization | AC35, µM (series often up to 68 µM), without a hit: at the highest dose activity change, negative = DNA binding | 2% of 640 active;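 active means fitted curve reaches a 35% signal fall AC35 below twice the sample's top valid tested dose, actives reach about 48 µM in these data; inactive means the rest, including activity in the rising direction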;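 further: lower polarization ratio signals compound binding to DNA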
# * = called active by the depositor; i = inactive; / = no result shown; [ ] = another dose, or the depositor's remark. In the library only some 3.1% were active in any assay of this set; here they are far more common.
SMILES,PAX8 inh HTS,GSIS activator,miR122 inh,Env fusion inh,EWS-Fli block,C2C12 statin,DNA binder FP
Oc1[nH]c2ccc(Br)cc2c1N=NC(=S)N1CCOCC1,91.2*,-1.3,-20.7,22.9,57.1*,/,-3.3%
COc1ccc(S(=O)(=O)N[C@@H]2C=C[C@H](CC(=O)NCCc3ccccc3)O[C@H]2CO)cc1,-2.4,-9.7,/,13.5[16.7 µM],3.2,9.6,/
CO[C@@H]1CN(C)C(=O)c2ccc(NC(=O)C3CC3)cc2OC[C@@H](C)NC[C@H]1C,-2.0,13.4,/,/,-1.4,-0.8,/
CC(=O)c1ccc(NC(=O)c2noc3c2CCC3)cc1,46.2,36.9,-17.1,15.9,59.7*,1.9,-5.6%
O=C(O)c1ccc2cc(-c3ccccc3)[nH]c2c1,49.8,/,-2.7,30.8,63.9*,/,-7.7%
C/C=C/c1ccc2c(c1)O[C@H](CN(C)Cc1cccc(F)c1)[C@H](C)CN([C@@H](C)CO)S2(=O)=O,/,19.5,/,6.8[16.7 µM],6.8,-2.6,/
O=C(Nc1cccc2ccccc12)c1ccc(F)cc1,-20.6,8.2,8.0,-18.8,/,1.3,/
COC(=O)Cc1ccc(NC(=O)c2ccccc2Cl)cc1,-40.5,12.1,/,-7.1,66.4*,/,-11.0%
CS(=O)(=O)N1CC2(C1)[C@@H](c1ccccc1)[C@@H](CO)N2CC1CC1,-9.1,3.7,/,/,-1.0,/,/
Cc1c(CC(=O)NCCCC(=O)O)c(=O)oc2cc3c(cc12)CCC(C)(C)O3,25.3,6.0,1.4,26.4,66.1*,6.7,-12.7%
O=C(NC1CCCCC1)c1ccc2ccccc2c1,-203.0,/,-5.1,-65.2,-73.1,-12.2,/
N#CC1C=Cc2c(ccc3ccccc23)N1C(=O)c1ccccc1 (stereo not drawn),6.1,27.4,/,36.1,65.7*,/,-2.7%
Cc1cc(NC(=O)NC(=O)c2ccccc2NC(=O)CN)ccc1Oc1ncc(Br)cn1,28.6,/,/,-50.8,27.9,/,/
O=c1[nH]c(=O)n(C2C[C@H](O)[C@@H](CO)O2)cc1C(F)(F)F (stereo partly drawn),-17.6,-3.3,12.5,-146.6,62.2*,-2.1,-9.1%
COc1ccc(Cl)cc1NC(=O)CN(C)CC(=O)Nc1ccc(Br)cc1,4.2,-13.4,/,19.0,-1.1,/,/
C[C@H]1CN([C@@H](C)CO)C(=O)c2cccc(NS(C)(=O)=O)c2O[C@H]1CN(C)S(=O)(=O)c1ccccc1,/,18.0,-5.3[16.7 µM],-16.8[16.7 µM],-4.2,/,/
O=C1Nc2ccccc2C1=Nc1ccccc1-c1ccccc1,9.4,-2.9,/,-9.9,54.8*,/,-4.6%
OCC1OC(n2cnc3c(NCc4ccco4)ncnc32)C(O)C1O (stereo not drawn),104.3*,/,/,69.8*,75.8*,/,-13.5%
Cc1cc(Br)ccc1N=C1C(=O)Nc2ccccc21,10.3,12.0,-5.1,10.6,55.1*,-1.6,-2.4%
C[C@@H](NC(=O)[C@@H]1[C@@H](CO)[C@@H]2Cn3c(ccc(-c4ccccc4)c3=O)[C@@H]2N1C)c1ccccc1,/,-8.7,7.8[16.7 µM],/,3.5,18.5,/
Cc1ccc2c(=O)n3c(nc2c1)C(Cc1ccc(O)cc1)NC(=O)c1cc2ccccc2cc1-3 (stereo not drawn),45.1,-15.3,21.9,-26.7,53.2*,-11.9,-7.9%
CCCNC(=O)[C@@H]1[C@@H](CO)[C@@H]2Cn3c(ccc(-c4ccccc4)c3=O)[C@H]1N2C(=O)CC,/,0.0,/,/,54.9*,/,2.2%
O=c1[nH]c(=O)n([C@H]2C[C@H](O)[C@@H](CO)O2)cc1C(F)(F)F,-11.7,-2.1,13.8,2.6,56.6*,12.4,-2.5%
O=C(Nc1cccc(Oc2ccc3c(c2)C(=O)NC3=O)c1)c1cccs1,-6.0,1.2,/,15.9,73.7*,/,-6.1%
CCc1ccc(NC(=O)C2CC(=O)N=C(N)S2)cc1 (stereo not drawn),-24.0,/,-4.0,-15.1,/,2.5,/
SMILES,PAX8 inh HTS,GSIS activator,miR122 inh,Env fusion inh,EWS-Fli block,C2C12 statin,DNA binder FP
O=C1CCC2S/C(=C/Nc3ccc(C(F)(F)F)cc3)C(=O)N12 (stereo not drawn),71.9*,-8.3,1.1,52.1,85.6*,9.3,-1.5%
C[C@H](CO)N1C[C@H](C)[C@H](CN(C)CC2CC2)Oc2ccc(NC(=O)Cc3ccccc3)cc2C1=O,4.7,6.6,4.3[16.7 µM],23.7[16.7 µM],-3.6,4.6,/
CCC(=O)N1[C@H](CO)[C@H](c2ccc(-c3ccc(F)cc3)cc2)[C@@H]1CN(C)C(C)=O,4.7,-2.2,-18.0[16.7 µM],/,-3.8,5.4,/
O=C(C[C@@H]1C=C[C@@H](NC(=O)CCN2CCCCC2)[C@H](CO)O1)NCc1ccc(Cl)c(Cl)c1,-6.3,0.2,6.5[16.7 µM],0.8[16.7 µM],-1.0,0.2,/
Cc1cccc(Nc2nc(N)nc(CN3CCC(C(N)=O)CC3)n2)c1C,/,/,-4.0,/,/,/,/
Nc1nc(=S)c2[nH]cnc2[nH]1,93.6*,6.5,-6.6,/,61.5*,24.3,2.5%
Cc1noc(C)c1NC(=O)Nc1ccc2c(c1)C(=O)N([C@H](C)CO)C[C@@H](C)[C@@H](CN(C)C(=O)NC1CCCCC1)O2,/,6.8,-2.7[16.7 µM],-2.2[16.7 µM],-13.0,-22.9,/
COc1ccc(NC(=O)Nc2ccc3c(c2)C(=O)N([C@H](C)CO)C[C@@H](C)[C@H](CN(C)C(=O)Nc2ccc(OC)cc2)O3)cc1,-7.3,9.2,1.1[16.7 µM],4.1[16.7 µM],4.2,15.0,/
COC(=O)C1=C(C)N(Cc2ccccc2)C(=NCc2ccccc2)N[C@H]1c1cccc(C(F)(F)F)c1,/,/,0.3,/,/,-91.9,/
COc1ccc(/C=C2/NC(=O)N(CC(=O)Nc3cccc(C)c3)C2=O)cc1O,8.2,-7.4,-3.7,6.0,62.3*,2.6,-6.3%
COC(=O)[C@@]1(Sc2ccc(C)cc2)CC(=O)N(C(=O)CCc2ccccc2)[C@@H]1c1ccccc1,-12.2,-6.0,/,6.6,8.7,/,/
O=C1Nc2ccccc2C1=Nc1ccc(Br)cc1,0.3,-7.2,-4.2,9.2,55.1*,19.6,-14.0%
CN(C)c1ccc(N=Nc2ccc(C(=O)O)cc2)cc1,56.2,-0.7,/,32.0,65.4*,/,-3.1%
OC[C@H]1O[C@@H](n2cnc3c(NCc4ccco4)ncnc32)[C@H](O)[C@@H]1O,99.9*,/,-9.6,-5.5,80.5*,0.0,-9.8%
O=C(C[C@@H]1C=C[C@H](NS(=O)(=O)c2ccc(F)cc2)[C@@H](CO)O1)N1CCN(c2ccccc2)CC1,-9.4,4.3,2.7[16.7 µM],6.8[16.7 µM],9.0,-4.1,/
c1ccc(-c2ccc([C@H]3[C@H]4CNC[C@@H]3N4Cc3cc(-c4ccccc4)on3)cc2)cc1,11.3,11.0,/,/,58.4*,/,-12.6%
FC(F)(F)c1nc(SCc2ccc(Cl)cc2Cl)n[nH]1,-32.6,/,/,-4.9,-21.4,-8.0,/
Cc1ccc(-c2cc(C(=O)N3CCCC3)no2)cc1,/,/,-2.7,-66.6,/,13.1,/
COc1ccc(S(=O)(=O)N2CCN(C(=O)c3cccs3)CC2)cc1,/,12.7,1.0,/,/,1.9,/
